Screens (PubChem BioAssay)
Rows were chosen to be rich in hits. Some 5.7% of all compounds tested hit in one or more screens of this group.
TGFb SMAD3 inh: blocks TGF-b signaling; HepG2 CAGA-GFP TGF-b/SMAD3 reporter, GFP fluorescence, 18 h; TGF-beta stimulated, 500 pg/mL final; Potency, µM (titrated, usually from 46.1 µM), without a hit: top-dose activity, negative = inhibition, usual class: inhibitors; 1.2% of 410,000 active; also: potency is read from the fitted curve at half-maximal effect; % is scaled to controls: 0 for no effect and ±100 for the full control effect; nearly all actives have a fitted effect of over 65% in size
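HEPG2 CAGA-GFP cells (1000/well, DMEM with 1% FBS) were pre-incubated 2 h at 37 degrees C, given compound by pin tool, then stimulated with TGF-beta at 500 pg/mL final for 18 h before per-cell GFP fluorescence imaging.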
ATXN2 expr inh: ATXN2 expression inhibition; HEK-293 ATXN2-luciferase reporter, luminescence, 24 h; Potency, µM (series often up to 57 µM), inactives show at the top dose activity change, negative = inhibition, usual class: inhibitors; 0.72% of 360,000 active; AID 1745845; also: potency is read from the fitted curve at half-maximal effect; % is scaled to controls: 0 for no effect and ±100 for the full control effect; nearly all actives have a fitted effect of over 55% in size
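ATXN2-luciferase reporter cells (luciferase flanked by upstream and downstream ATXN2 gene portions) were treated 24 h at 37 °C with compounds at up to 57 uM. SteadyGlo luminescence gave expression; GF-AFC fluorescence gave viability.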
S2 tox: cell viability loss in ATXN counter-screen | Potency, µM (doses to about 56.7 µM), hits mostly cytotoxic | 0.49% of 400,000 active | S2 cells (HEK-293 line with an ATXN2-luciferase reporter) viability, CellTiter-Fluor protease fluorescence, 24 h; also: potency is read from the fitted curve at half-maximal effect; nearly all actives have a fitted effect of over 40% in size
IL1B secr inh: inflammasome signaling inhibition, IL-1 beta readout | activity change, % at 57.5 µM | THP-1 LPS/ATP IL-1B secretion, AlphaLISA, 16 h; stronger effect = lower value | 4.7% of 360,000 active; in the data active = activity change below about -50%; inconclusive = mostly about -30% to -49%; also: % is scaled to controls: 0 for no effect and ±100 for the full control effect
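Secreted IL-1B measured by AlphaLISA bead assay after 16 h compound exposure of THP-1 cells; compounds (final up to 57.5 uM) added 1 h before LPS (250 ng/mL) and ATP (1.25 mM) stimulation; lower signal means less secretion.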
HepG2 viability: HepG2 cytotoxicity, counter-screen for TGF-b inhibitors; AID 588856; Potency, µM (titrated, usually from 46.1 µM), without a hit: at the top dose activity change, negative = cytotoxicity, actives largely listed as cytotoxic; HepG2 CAGA-GFP viability, ATP luminescence, 18 h; 0.76% of 410,000 active; also: potency is read from the fitted curve at half-maximal effect
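CellTiter-Glo luminescence gave cytotoxicity after 18 hours at 37 degrees C. The cells were HepG2 CAGA-GFP in 1% FBS DMEM, stimulated with 500 pg/mL TGF-beta after compound addition. %Activity was normalised to no-cell wells (complete cell-killing) and DMSO (no toxicity), and curves were fitted and classified.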
Active calls of the source: *; i = inactive; u = inconclusive; x = not tested or not shown; ! = repeats disagree. Unless noted, calls follow the shape of the dose curve; as a rule, active = well fitted curve in the direction sought with a large enough effect; inconclusive = small, poorly fitted or top-dose-only effect, or another doubt; inactive = no such curve, though single readings can be large; an effect the other way counts as inactive or inconclusive.

SMILES	TGFb SMAD3 inh	ATXN2 expr inh	S2 tox	IL1B secr inh	HepG2 viability
CCCCn1c(SCC(=O)c2ccccc2)nc2ccsc2c1=O	u	-19.2%	i	-58.7*	-17.8%
CCCCCn1c(=O)[nH]c2cc(C(=O)N3CCN(c4cccc(C)c4)C(C)C3)ccc2c1=O (stereo unspecified)	u	-10.7%	i	x	-19.2%
O=c1cc(-c2ccc(O)cc2)oc2cc(O)cc(O)c12	u	10.7%	u	-89.4*	-3.5%
O=C(CCl)NN=C(c1ccccc1)c1ccccc1	-3.0%	0.7%	i	-77.0*	-1.0%
CCCCCCCCCCCCCCCCCCOP(=O)([O-])OC1CC[N+](C)(C)CC1	x	x	i	x	x
CS(=O)(=O)c1ccc2nc(NC(=O)CCS(=O)(=O)c3ccccc3)sc2c1	u	u	31.6µM*	-92.8*	7.08µM*
CCCCN(C)CCNC(=O)c1ccc2c(=O)n(CCc3ccccc3)c(=O)[nH]c2c1	1.1%	9.8%	i	x	-3.5%
CCc1ccc(NCc2ccc(OC)c(Cn3ccnc3)c2)cc1	u	-24.7%	i	0.0	-35.9%
COCCNC(=O)c1ccc(CSc2nc3ccncc3n2Cc2ccccc2)cc1	-2.3%	11.1%	i	x	-2.0%
Nc1ccc2cccnc2c1	-2.2%	x	x	x	-15.8%
COc1ccccc1N1CCN(c2ncnc3c2nnn3C)CC1	21.8%	x	x	x	-5.6%
CCOc1ccc(/C=C/C(O)=C2/C(=O)NC3(C)CC2c2ccccc2O3)cc1OC (stereo unspecified)	-30.9%	-12.3%	u	-20.4	-26.2%
CCOc1ccc(NC(=O)CN2C(=O)NC(C)(c3ccc(OC(F)F)cc3)C2=O)cc1 (stereo unspecified)	-1.5%	6.9%	u	-67.1*	1.1%
NC(=O)c1c(NC(=O)c2ccccc2)sc2c1CCN(Cc1ccccc1)C2	65.5%	-16.9%	i	-10.7	-16.8%
O=[N+]([O-])c1cc(Cl)ccc1Sc1ccccn1	-0.7%	-11.6%	i	-7.3	-26.3%
O=C(COC(=O)c1ccccc1OCc1ccccc1Cl)NCC1CCCO1 (stereo unspecified)	u	-9.4%	i	-50.8*	-34.3%
COc1ccccc1OCCn1c(COc2cc(C)ccc2C)nc2ccccc21	x	x	x	x	-6.5%
COC(=O)c1[nH]c2ccc(Br)cc2c1NC(=O)CN1CCCc2ccccc21	-25.2%	-15.7%	i	-52.9*	-27.1%
C=CCn1c(SCC(=O)N(C(C)CC)C2CCS(=O)(=O)C2)nc2ccccc2c1=O (stereo unspecified)	-2.3%	13.3%	i	-14.5	7.08µM*
CSc1nc2c([nH]1)c(=S)n(C)c(=O)n2C	12.6µM*	-14.1%	i	-19.5	-36.8%
Fc1ccc2[nH]c3c(c2c1)CN(C(=S)NCc1ccccc1)CC3	u	-7.8%	i	-89.4*	-30.7%
O=C(Nc1ccc(-c2nc3ccccc3s2)cc1)c1cc(-n2cnnc2)ccc1Cl	u	u	i	-84.0*	-39.6%
Cc1onc(-c2ccccc2)c1CNS(=O)(=O)c1ccccc1	0.0%	-19.7%	i	-4.8	11.2µM*
CC1=C(C(=O)N(C(C)C)C(C)C)CC(CC(=O)NC(c2ccccc2)c2ccccc2)C(=O)N1CCC1=CCCCC1 (stereo unspecified)	11.2µM*	0.0%	x	u	-26.9%
COc1cc(/C=N/NC(=O)c2ccc(Cn3cc([N+](=O)[O-])cn3)o2)cc(Br)c1O	15.8µM*	-2.6%	i	-2.1	-82.4%
O=[N+]([O-])c1ccc(/C=C/c2ccnc3ccccc23)c([N+](=O)[O-])c1	6.6%	x	x	x	-9.7%
Fc1ccc(NC(=S)Nc2ccc(Br)cc2)cc1	u	-24.7%	i	-92.8*	-56.7%
O=C(CSc1nc2c([nH]c3ccccc32)c(=O)n1-c1ccccc1)N1CCCc2ccccc21	-6.6%	x	x	x	-18.7%
O=C(/C=C/c1ccc2ccccc2n1)c1cc(Br)ccc1O	12.4%	15.2%	i	44.3	-4.7%
